The source made the active and inactive calls. Unless noted, how the calls were made is not given here.
Key:
[1] = system: XIP peptide (Xip251-270) binding; assay: XIP fragment 251-270 binding compounds – biochemical, small-molecule microarray, fluorescence 635/667 nm, 0.1 µg/mL protein, primary screen (AID 1182); settings: fluorescent protein binding, 635 nm, higher = more signal, called active from +8 up or from −8 down
[2] = system: XIP peptide (Xip251-270); assay: compounds binding XIP fragment 251-270 – biochemical, small-molecule microarray, fluorescence 635/667 nm, 0.5 µg/mL protein, primary screen (AID 1183); settings: fluorescence 635 nm, higher = more signal
[3] = blood-stage malaria parasite viability loss – strain 3D7, DAPI fluorescence, 100 nL, primary screen (AID 1184);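 further: parasites grown inside human red blood cells in medium with human serum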; settings: P. falciparum 3D7 growth, 3 d, higher = more signal
[4] = molecular target: Homeobox protein Hox-A13 (Mus musculus) (UniProt Q62424); assay: disruptors of Hoxa13 oligonucleotide interaction – biochemical, fluorescence polarization, labeled oligonucleotide, primary screen (AID 1185); settings: Hoxa13:DNA binding, 15 min, higher = more signal, called active from +8 up or from −8 down
[5] = blockers of DNA damage checkpoint Chk1 activation – imaging, HeLa, hydroxyurea, phospho-Chk1 antibody, percent positive cells, primary screen (AID 1186); settings: hydroxyurea-induced phospho-Chk1 immunofluorescence imaging, higher = more signal
[6] = blockers of DNA damage checkpoint Chk1 activation – imaging, HeLa, hydroxyurea, phospho-Chk1 nuclear intensity, primary screen (AID 1187); settings: hydroxyurea-induced phospho-Chk1 immunofluorescence imaging, higher = more signal

Sequence of Homeobox protein Hox-A13 (Mus musculus) (Q62424 whole entry, looked up): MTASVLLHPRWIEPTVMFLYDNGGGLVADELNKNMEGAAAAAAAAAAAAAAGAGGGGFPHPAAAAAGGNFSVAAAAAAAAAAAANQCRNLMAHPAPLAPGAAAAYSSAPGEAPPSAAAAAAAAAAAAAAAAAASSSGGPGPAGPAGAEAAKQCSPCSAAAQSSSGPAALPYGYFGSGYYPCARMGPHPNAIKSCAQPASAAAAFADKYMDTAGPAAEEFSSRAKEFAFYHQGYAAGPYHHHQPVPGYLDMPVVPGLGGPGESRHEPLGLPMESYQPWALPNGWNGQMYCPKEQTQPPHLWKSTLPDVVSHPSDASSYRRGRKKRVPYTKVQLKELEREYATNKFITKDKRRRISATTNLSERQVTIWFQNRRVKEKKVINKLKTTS

Row | SMILES | composite z-score [1] | composite z-score [2] | z-score [3] | z-score [4] | z-score [5] | z-score [6]
1 | C=CC(=C)[C@H]1Oc2ccccc2S(=O)(=O)N2CCC[C@@H]12 | 0.323 (inactive) | -0.253 | -0.0753 | -1.9 (inactive) | 0.142 (inactive) | 0.342 (inactive)
2 | CC(C)N1C(=O)[C@@]2(Cc3ccccc31)c1ccccc1C(=O)N(Cc1ccccc1Cl)[C@H]2c1ccc(CO)cc1 | -0.26 (inactive) | 0.388 | -0.113 | -0.978 (inactive) | -0.339 (inactive) | -0.458 (inactive)
3 | Cc1ccc(N2C(=O)c3ccccc3[C@@H](C(=O)NC3CC3)[C@@H]2c2ccc(CO)cc2)nc1 | -1.49 (inactive) | -0.0549 | -0.651 | -1.95 (inactive) | -0.0109 (inactive) | -0.28 (inactive)
4 | C=CCNC(=O)[C@H]1[C@@H]2C(=O)O[C@@H](c3ccccc3)[C@@H](c3ccccc3)N2[C@@H](c2ccccc2OCCO)[C@]12C(=O)Nc1ccc(C#CCCO)cc12 | 0.749 (inactive) | 0.369 | -2.08 | -3.91 (inactive) | -0.677 (inactive) | -1.24 (inactive)
5 | CCCC[C@@H]1C[C@H]1[C@@H](NC(=O)C(C)(C)C)c1ccc(C(F)(F)F)cc1 | 0.503 (inactive) | 0.414 | -0.948 | 1.43 (inactive) | -0.109 (inactive) | -0.236 (inactive)
6 | CO[C@H]1O[C@H](CO)[C@@H](OC(=O)Nc2ccc(C(F)(F)F)cc2)[C@H](OC(=O)Nc2ccc3c(c2)OCO3)[C@@H]1OC(=O)Nc1ccc2c(c1)OCO2 | 1.42 (inactive) | 0.901 | -2.09 | -5.46 (inactive) | -0.328 (inactive) | -0.0864 (inactive)
7 | C=CCNC(=O)[C@@H]1[C@H]2C(=O)O[C@H](c3ccccc3)[C@H](c3ccccc3)N2[C@H](c2ccc(OCCO)cc2)[C@@]12C(=O)Nc1ccc(C#CCC(C(=O)OC)C(=O)OC)cc12 | 1.21 (inactive) | 0.905 | -2.22 | -1.05 (inactive) | 0.222 (inactive) | 0.477 (inactive)
8 | COc1cc(Br)cc(C(O)C2C=CC3C(=O)N(C)C(=O)C3N2N2CCCCC2)c1OC (stereo unspecified) | -0.0992 (inactive) | 0.823 | -0.11 | -2.65 (inactive) | 0.293 (inactive) | 0.0293 (inactive)
9 | C[C@H]1NC(=O)[C@@]23C(=O)N[C@@H](Cc4ccccc4)C2[C@H](C)[C@@]2(C)O[C@H]2C3/C=C/C/C=C\CNC(=O)[C@@H]2CCCN2C1=O (stereo partly specified) | 0.091 (inactive) | 0.667 | 0.91 | -3.78 (inactive) | 0.237 (inactive) | 0.087 (inactive)
10 | [N-]=[N+]=Nc1ccccc1[C@@H]1OC(c2ccc(OCCCO)cc2)=N[C@]1(CCS(=O)(=O)c1ccccc1)C(N)=O | 1 (inactive) | 0.629 | -2.04 | -4.11 (inactive) | -0.154 (inactive) | -0.0216 (inactive)
11 | O=C1C[C@@](C(=O)NCCN2CCOCC2)(c2ccc([N+](=O)[O-])cc2)[C@@H](c2ccc(CO)cc2)N1CC12CC3CC(CC(C3)C1)C2 | 1.28 (inactive) | 0.795 | -1.29 | -4.58 (inactive) | -0.489 (inactive) | -0.649 (inactive)
12 | C=CC[C@@]1(C(=O)NCCN2CCOCC2)N=C(c2ccc(OCCCO)cc2)O[C@@H]1c1ccccc1N=[N+]=[N-] | 2.32 (inactive) | -0.0559 | -2.21 | -6.17 (inactive) | 0.003 (inactive) | -0.0928 (inactive)
13 | C=CCOC(=O)[C@H]1[C@@H]2C(=O)O[C@@H](c3ccccc3)[C@@H](c3ccccc3)N2[C@@H](c2ccc(OCCOC(=O)[C@H]3C[C@H]4C(=O)N[C@@H](CCCCN(C)C)C(=O)N4[C@H]3c3ccc(O)cc3)cc2)[C@]12C(=O)Nc1ccc(I)cc12 | 0.768 (inactive) | 0.791 | -0.193 | -4.89 (inactive) | 0.622 (inactive) | -0.163 (inactive)
14 | C[N+](C)(C)CCCC[C@@H]1NC(=O)[C@H]2C[C@@H](C(=O)NCCCCCCNC(=O)CS)[C@@H](c3cccc(OCCO)c3)N2C1=O | 0.173 (inactive) | 0.487 | -0.135 | -1.87 (inactive) | 0.964 (inactive) | 1.2 (inactive)
15 | CC(C)=CCCC(C)=CC(O)C1C=CC2C(=O)N(C)C(=O)C2N1Nc1ccccc1 (stereo unspecified) | 0.438 (inactive) | 0.624 | -0.49 | -3.34 (inactive) | -1.1 (inactive) | -1.34 (inactive)
16 | COCCOC(=O)N1C(=O)[C@@]2(c3cc(C#CCNC(N)=O)ccc31)[C@H](C(=O)N1CCN(c3ncccn3)CC1)[C@H]1C(=O)O[C@H](c3ccccc3)[C@H](c3ccccc3)N1[C@@H]2c1ccc(OCCO)cc1 | 0.0897 (inactive) | 0.697 | -0.939 | 0.245 (inactive) | 0.138 (inactive) | 0.0943 (inactive)

Row | SMILES | composite z-score [1] | composite z-score [2] | z-score [3] | z-score [4] | z-score [5] | z-score [6]
17 | CN1C(=O)C2C=CC(C(O)c3ccc([N+](=O)[O-])cc3)N(N3CCCCC3)C2C1=O (stereo unspecified) | 0.0993 (inactive) | 0.471 | -0.114 | -3.98 (inactive) | -0.224 (inactive) | -0.167 (inactive)
18 | O=C(NC1CC1)[C@@H]1c2ccccc2C(=O)N(Cc2ccccc2Cl)[C@H]1c1ccc(CO)cc1 | 0.628 (inactive) | 0.119 | -0.46 | -2.23 (inactive) | -0.825 (inactive) | -1.13 (inactive)
19 | COc1ccc([C@H]2OC[C@@H]3C[C@@H](Cc4ccccc4)C(=O)N32)cc1 | 0.617 (inactive) | 0.0682 | 0.583 | -1.06 (inactive) | 0.375 (inactive) | 0.0727 (inactive)
20 | CC(C)N1C(=O)c2ccccc2[C@](C)(C(=O)NCCN2CCOCC2)[C@@H]1c1ccc(CO)cc1 | 0.0317 (inactive) | -0.119 | 0.437 | -3.78 (inactive) | -0.155 (inactive) | -0.332 (inactive)
21 | C=C[C@H](CO[Si](CC)(CC)CC)N(Cc1ccc(OC(C)=O)c(OC)c1)S(=O)(=O)c1ccc(Br)cc1 | 1.38 (inactive) | 0.88 | 0.378 | 0.476 (inactive) | -0.528 (inactive) | -0.508 (inactive)
22 | CC(C)NC(=O)[C@@]1(C)c2ccccc2C(=O)N(Cc2cc(C(F)(F)F)cc(C(F)(F)F)c2)[C@H]1c1ccc(CO)cc1 | 0.281 (inactive) | 0.427 | -1.54 | -3.76 (inactive) | -0.281 (inactive) | -0.197 (inactive)
23 | C=C(COC)/C(=C/C[C@H](OC(C)=O)c1ccc(CO)o1)c1cc(C(=O)OC)ccc1OC | 0.443 (inactive) | -0.257 | -2.07 | -4.87 (inactive) | -0.45 (inactive) | -0.735 (inactive)
24 | CN(C)C(=O)[C@]1(Cc2ccccc2N=[N+]=[N-])N=C(c2ccc(OCCCO)cc2)O[C@@H]1c1ccccc1N=[N+]=[N-] | 1.31 (inactive) | 0.799 | -2.22 | -3.63 (inactive) | -1.13 (inactive) | -1.55 (inactive)
25 | C=C[C@H](OC)[C@@H](OC(=O)Nc1ccc(OC)cc1)c1ccc(O)c(F)c1 | -0.0346 (inactive) | -0.893 | -0.343 | -3.1 (inactive) | 0.495 (inactive) | 0.76 (inactive)
26 | COC(=O)[C@@]1(Cc2ccc(OC)cc2)[C@H]2c3cc(C(=O)N(C)C)n(Cc4ccccn4)c3C[C@H]2CN1C(=O)c1ccccc1 | 0.544 (inactive) | -0.765 | -1.54 | -5.52 (inactive) | -0.276 (inactive) | -0.406 (inactive)
27 | COc1ccc([Si](C)(C)[C@H]2[C@H](CC(=O)N3Cc4ccccc4C[C@H]3CO)O[C@@]3(C(=O)N(Cc4cccc(N5CCC5=O)c4)c4ccccc43)[C@@H]2C)cc1 | 0.177 (inactive) | 0.719 | -2.33 | -2.97 (inactive) | -0.227 (inactive) | -0.0325 (inactive)
28 | CC(C)[Si]1(C(C)C)O[C@@H](c2ccccc2)c2cc(-c3ccc(-c4ccc(Cl)c(Cl)c4)o3)nc(-c3ccccc3)c21 | -0.142 (inactive) | 0.6 | 0.283 | -1.68 (inactive) | 0.025 (inactive) | -0.606 (inactive)
29 | O=C1O[C@H](c2ccccc2)[C@H](c2ccccc2)N2[C@H]1[C@@H](C(=O)N1CCCCCCC1)[C@]1(C(=O)Nc3ccc(C#CCCO)cc31)[C@H]2c1ccccc1OCCO | 9.51 (active) | 1.07 | -2.07 | 4.52 (inactive) | 0.208 (inactive) | 0.259 (inactive)
30 | CC(C)(C)OC(=O)CC[C@]1(C(=O)N2CCOCC2)N=C(c2ccc(OCCCO)cc2)O[C@H]1c1ccccc1N=[N+]=[N-] | 0.472 (inactive) | 0.472 | -2.28 | -5.38 (inactive) | -0.112 (inactive) | 0.0839 (inactive)
31 | CC(C)C(O)C1C=CC2C(=O)N(c3ccccc3)C(=O)C2N1Nc1ccc([N+](=O)[O-])cc1 (stereo unspecified) | -0.354 (inactive) | -0.266 | 0.935 | -3.78 (inactive) | 0.659 (inactive) | -0.404 (inactive)

Source: PubChem BioAssay
